Measured values: publication PMC4336329 (PLoS ONE, 2015)
Screen size: about 310,000 compounds; about 14,000 (4.5%) showed an effect of 50% or more. Effects have a minus sign here. The sample holds strong results, similar compounds and a random draw of the others, so the mix is not that of the screen.

These molecules were tested against human ether-à-go-go-related gene (hERG) potassium channel (human, UniProt Q12809) (assay: primary screen, population patch clamp on CHO cells stably expressing hERG; higher = less effect of the substance).
Chain of human ether-à-go-go-related gene (hERG) potassium channel (Q12809 whole entry, looked up): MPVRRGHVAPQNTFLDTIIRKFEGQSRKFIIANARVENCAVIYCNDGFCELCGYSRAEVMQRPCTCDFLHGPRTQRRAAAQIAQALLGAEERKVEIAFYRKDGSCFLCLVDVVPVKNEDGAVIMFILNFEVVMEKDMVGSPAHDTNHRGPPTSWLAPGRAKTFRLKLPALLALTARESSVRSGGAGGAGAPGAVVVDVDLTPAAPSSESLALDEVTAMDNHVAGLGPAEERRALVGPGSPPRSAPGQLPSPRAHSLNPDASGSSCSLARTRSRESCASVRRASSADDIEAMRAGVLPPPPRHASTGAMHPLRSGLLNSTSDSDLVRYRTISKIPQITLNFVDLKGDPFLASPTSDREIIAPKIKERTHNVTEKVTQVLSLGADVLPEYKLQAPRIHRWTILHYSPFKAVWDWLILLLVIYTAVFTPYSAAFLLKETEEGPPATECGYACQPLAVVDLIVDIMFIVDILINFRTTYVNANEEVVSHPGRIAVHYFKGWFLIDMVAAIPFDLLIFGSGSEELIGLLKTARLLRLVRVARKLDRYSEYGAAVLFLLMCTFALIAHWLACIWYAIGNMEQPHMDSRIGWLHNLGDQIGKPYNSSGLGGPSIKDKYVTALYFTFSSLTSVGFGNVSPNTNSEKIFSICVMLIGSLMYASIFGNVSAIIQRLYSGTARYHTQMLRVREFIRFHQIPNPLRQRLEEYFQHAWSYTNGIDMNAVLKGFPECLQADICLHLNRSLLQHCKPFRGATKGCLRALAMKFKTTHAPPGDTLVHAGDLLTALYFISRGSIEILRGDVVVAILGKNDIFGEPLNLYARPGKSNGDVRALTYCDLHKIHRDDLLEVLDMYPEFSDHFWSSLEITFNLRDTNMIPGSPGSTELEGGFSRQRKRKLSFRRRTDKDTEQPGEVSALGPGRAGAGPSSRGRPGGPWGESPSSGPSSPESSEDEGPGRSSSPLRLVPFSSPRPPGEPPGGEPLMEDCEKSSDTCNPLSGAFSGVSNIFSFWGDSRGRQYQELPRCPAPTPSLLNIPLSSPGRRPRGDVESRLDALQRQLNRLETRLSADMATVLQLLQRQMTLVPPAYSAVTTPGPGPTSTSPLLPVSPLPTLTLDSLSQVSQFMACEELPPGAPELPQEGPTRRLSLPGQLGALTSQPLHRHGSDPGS
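Note: peak tail current of the secondary pulse compared with the same well before compound.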

Row | Compound | hERG current change (%, negative = inhibition) at 10uM
1 | Cc1c(OCC(=O)N2CCC(C(N)=O)CC2)ccc2c3c(c(=O)oc12)CCC3 | 7.25%
2 | Cc1cc(C)nc(N/N=C/c2cn[nH]c2-c2ccccc2)n1 | -6.34%
3 | O=C(NCc1ccccc1)c1cccc(S(=O)(=O)N2CCOCC2)c1 | 0.662%
4 | CCc1cc2c(cc3c(=O)n(CC(=O)NCCCN4CCCCCC4)nc(CC)n32)s1 | -72.7%
5 | CCOc1ccc(NC(=O)c2nc(SCC)ncc2Cl)cc1 | 15%
6 | CC(=O)N1CCN(C(=O)c2cc(-c3cccc4ccccc34)nc3ccccc23)CC1 | -28.9%
7 | N#CCCn1cc(/C=N/NC(N)=S)c(-c2ccccc2)n1 | -28%
8 | CC(=O)N1CCN(c2ccc(NC(=O)c3cccc([N+](=O)[O-])c3)cc2)CC1 | -3.59%
9 | O=C1NCC(COc2ccc([N+](=O)[O-])cc2)O1 (stereo not drawn) | -78.4%
10 | Cc1ccc(-c2nc3cnccn3c2Nc2ccc3c(c2)OCO3)cc1 | -25.7%
11 | Cn1c2c(c(=O)n(C)c1=O)C(NC(=O)c1ccco1)(C(F)(F)F)C(=O)N2 (stereo not drawn) | 16.3%
12 | COc1cccc(OCC(O)CN2CCN(C(c3ccccc3)c3ccccc3)CC2)c1.Cl (stereo not drawn) | -43.6%
13 | Cn1c(CCNC(=O)c2cccs2)nnc1SCC(=O)Nc1nc(-c2ccccc2)cs1 | -7.06%
14 | CCOC(=O)C1=C(C)N(C)C(=S)N(C)C1c1ccc(OC)cc1 (stereo not drawn) | -10.5%
15 | CC(=O)CCCCn1cnc2c1c(=O)n(C)c(=O)n2C | 20.7%
16 | O=c1cc(-c2ccccc2)cc(-c2ccccc2)n1CCCO | -31.9%
17 | CC(=O)c1cc(F)ccc1OCC(=O)N1CCN(c2ccc(F)cc2)CC1 | -58.2%
18 | CCCCCN(C(=O)CN1CCC(Cc2ccccc2)CC1)c1c(N)n(CCCC)c(=O)[nH]c1=O | -48.1%
19 | Cc1nc(SCC(=O)NC2CCCC2)c2c(C)c(C)sc2n1 | -4.48%
20 | CCc1ccccc1NC(=S)N(CCN(C)C)Cc1cccs1 | -22.4%
21 | CC/C(=N\NC(=O)c1ccc(-c2ccccc2)cc1)C12CC3CC(CC(C3)C1)C2 | 0.121%
22 | Cc1ccc(S(=O)(=O)N2CCN(c3ncccn3)CC2)cc1C | 13.9%
23 | Cn1cc(S(=O)(=O)N2CCOCC2)cc1C(=O)Nc1cccc(Cl)c1 | -10.4%
24 | CCn1cc(C(=O)N2CCN(c3cccc(C)c3C)CC2)c(=O)c2ccc(C)nc21 | -12.9%
25 | O=C(CN1CCCCC1)N1CCCc2c1c(=O)oc1ccc(OCc3ccccc3)cc21 | -54.6%
26 | CN(C(=O)COC(=O)c1ccccc1Nc1ccccc1)C1CCS(=O)(=O)C1 (stereo not drawn) | -41.4%
27 | Cc1cccc2cc(CN(Cc3cccnc3)C(=O)c3ccccc3F)c(Cl)nc12 | -49.6%

Row | Compound | hERG current change (%, negative = inhibition) at 10uM
28 | O=C(Nc1ccc2c(c1)CCC2)Nc1ccc2c(c1)OCO2 | 6.88%
29 | CC(=O)c1ccc(N(CC(=O)NC2CCCC2)C(=O)c2csnn2)cc1 | 13.8%
30 | CCOC(=O)c1sc2nc(C)nc(Nc3ccc(OC)cc3)c2c1C | 24.1%
31 | COc1ccc(C)c2sc(N(CCCN(C)C)C(=O)CS(=O)(=O)c3ccc(F)cc3)nc12.Cl | -60.3%
32 | COc1cc(C(=O)NCC(=O)N2CC=C(c3ccccc3)CC2)cc(OC)c1OC | -51.2%
33 | COc1ccc(C[C@H]2CN3C(=NC[C@@H]3Cc3ccccc3)N2CCNC(=O)c2ccc(C)c(Br)c2)cc1 | -74%
34 | O=C1C2=C(CCCC2)C(=O)N1CNc1ccccc1 | 16.3%
35 | CN(C)Cc1c(-c2ccc(Cl)cc2)nc2ccccn12 | 0.0702%
36 | CCC(C)NC(=O)CSc1nc2ccccc2c(=O)n1-c1c(C)n(C)n(-c2ccccc2)c1=O (stereo not drawn) | 1.66%
37 | COc1cccc(N2CCN(C3CC(=O)N(c4ccc(F)c(Cl)c4)C3=O)CC2)c1 (stereo not drawn) | -12.6%
38 | CCOc1ccc(CC(=O)NC2CCN(Cc3ccccc3)CC2)cc1 | -6.23%
39 | COc1ccc(C(=O)NC(=S)N2CCN(c3ccccc3OC)CC2)cc1 | -21.6%
40 | O=C(C1CC1)N1CCN(C(c2ccccc2)c2ccccc2)CC1 | 6.33%
41 | Cl.OC1(c2ccc(F)cc2)CCN(Cc2ccccc2)C1 (stereo not drawn) | -15.1%
42 | COc1ccc(-c2cc(C(F)(F)F)nc(N3CCOCC3)n2)cc1 | 18.9%
43 | Cc1cccc(C)c1NC(=O)CN1C(=O)COc2ccccc21 | 10.5%
44 | CC(C)(C)C(=O)O/N=C(\N)c1ccc([N+](=O)[O-])s1 | 20.7%
45 | Cc1nc(NCCc2ccc(S(N)(=O)=O)cc2)c2c(C)c(C)sc2n1 | 4.01%
46 | Cc1ccc(C(=O)N/C(=C\c2ccc(F)cc2)C(=O)NCCCn2ccnc2)cc1 | -77.5%
47 | C#Cc1ccc([C@H]2C=C(C(=O)N3CCN(Cc4ccccc4)CC3)O[C@@H](OCC)[C@@H]2CCCO)cc1 | -19.6%
48 | CN(Cc1nc2ccccc2n1C)S(=O)(=O)c1ccc(Cl)cc1 | 3.21%
49 | Nc1nnc(SCc2nnc(-c3ccccc3)o2)s1 | -1.84%
50 | Cl.OC(COCCC12CC3CC(CC(C3)C1)C2)CN1CCCCC1 (stereo not drawn) | -40.1%
51 | Cc1ccc(-c2noc(CCC(=O)NCCN3CCOCC3)n2)cc1 | 4.65%
52 | O=C(N/N=C/c1cccnc1)c1ccccc1OCc1ccc(Br)cc1 | -52.6%
53 | N#Cc1c(F)cccc1N1CCN(Cc2ccc3c(c2)OCO3)CC1 | -81.3%
54 | O=c1nc2ccccc2c2n1CC(CN1CCN(c3ccccc3F)CC1)N2 (stereo not drawn) | -50.3%
